Results published in the supplement of paper PMC11732987, “Enantioselective OTUD7B fragment discovery through chemoproteomics screening and high-throughput optimisation” (Communications Chemistry, 2025).

Experiments:
Test in all cases: log2 ratio of Biotin-Ahx-Ub-VS probe labelling (fragment/DMSO); higher = less target engagement (more negative = stronger competition), active = hit call of the paper (q ≤ 0.05, log2 ratio ≤ -1)
Conditions in all cases: compound concentration: 200 uM; treatment time: 3 h
USP34 = USP34 (UniProt Q70CQ2)
How it was run: (§1)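 Labelling with Biotin-Ahx-Ub-VS (0.5 µM final, 1 h) followed a 3 h triplicate treatment of HEK293T lysate (495 µg per sample, Tris/CHAPS/IGEPAL buffer with protease inhibitors) with fragment at 200 µM or vehicle. Labelled DUBs were NeutrAvidin-enriched, digested with LysC and trypsin, and run by diaPASEF LC-MS/MS. The values, average log2 fragment/vehicle ratios by unpaired t-test, come from global-median-normalised Spectronaut label-free quantities. Proteins with ≥2 unique peptides were used.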

USP36 = target: T1, USP36 (UniProt Q9P275)
T1 sequence (whole entry): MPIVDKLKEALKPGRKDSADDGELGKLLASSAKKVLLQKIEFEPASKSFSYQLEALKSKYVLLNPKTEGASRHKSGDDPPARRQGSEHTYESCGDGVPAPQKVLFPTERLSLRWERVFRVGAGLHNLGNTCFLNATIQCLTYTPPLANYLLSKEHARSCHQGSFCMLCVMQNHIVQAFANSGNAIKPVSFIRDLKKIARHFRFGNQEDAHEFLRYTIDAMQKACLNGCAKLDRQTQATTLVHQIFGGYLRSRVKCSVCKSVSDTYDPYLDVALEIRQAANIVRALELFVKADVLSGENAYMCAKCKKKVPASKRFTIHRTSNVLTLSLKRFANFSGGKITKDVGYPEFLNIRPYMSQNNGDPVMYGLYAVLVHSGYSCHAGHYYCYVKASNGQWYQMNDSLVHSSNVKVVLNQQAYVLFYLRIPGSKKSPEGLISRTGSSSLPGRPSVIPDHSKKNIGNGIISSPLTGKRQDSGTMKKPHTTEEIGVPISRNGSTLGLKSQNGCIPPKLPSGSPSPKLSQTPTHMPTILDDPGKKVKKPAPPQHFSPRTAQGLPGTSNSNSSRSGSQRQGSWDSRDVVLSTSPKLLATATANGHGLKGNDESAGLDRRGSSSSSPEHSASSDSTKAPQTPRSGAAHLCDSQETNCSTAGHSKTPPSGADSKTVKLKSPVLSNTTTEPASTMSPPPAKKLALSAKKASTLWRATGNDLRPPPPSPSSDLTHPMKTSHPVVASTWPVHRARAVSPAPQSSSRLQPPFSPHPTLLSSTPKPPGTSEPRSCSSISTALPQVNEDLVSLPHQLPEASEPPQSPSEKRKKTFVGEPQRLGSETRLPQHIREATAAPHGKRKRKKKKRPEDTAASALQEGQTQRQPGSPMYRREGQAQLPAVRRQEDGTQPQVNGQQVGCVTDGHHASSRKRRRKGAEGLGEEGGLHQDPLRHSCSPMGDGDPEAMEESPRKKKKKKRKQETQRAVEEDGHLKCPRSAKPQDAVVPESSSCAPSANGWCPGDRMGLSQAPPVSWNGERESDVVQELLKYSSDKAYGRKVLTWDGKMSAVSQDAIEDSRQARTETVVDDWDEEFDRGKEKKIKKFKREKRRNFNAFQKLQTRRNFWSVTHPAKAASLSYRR
How it was run: as §1

USP38 = target: T2, USP38 (UniProt Q8NB14)
T2 sequence (whole entry): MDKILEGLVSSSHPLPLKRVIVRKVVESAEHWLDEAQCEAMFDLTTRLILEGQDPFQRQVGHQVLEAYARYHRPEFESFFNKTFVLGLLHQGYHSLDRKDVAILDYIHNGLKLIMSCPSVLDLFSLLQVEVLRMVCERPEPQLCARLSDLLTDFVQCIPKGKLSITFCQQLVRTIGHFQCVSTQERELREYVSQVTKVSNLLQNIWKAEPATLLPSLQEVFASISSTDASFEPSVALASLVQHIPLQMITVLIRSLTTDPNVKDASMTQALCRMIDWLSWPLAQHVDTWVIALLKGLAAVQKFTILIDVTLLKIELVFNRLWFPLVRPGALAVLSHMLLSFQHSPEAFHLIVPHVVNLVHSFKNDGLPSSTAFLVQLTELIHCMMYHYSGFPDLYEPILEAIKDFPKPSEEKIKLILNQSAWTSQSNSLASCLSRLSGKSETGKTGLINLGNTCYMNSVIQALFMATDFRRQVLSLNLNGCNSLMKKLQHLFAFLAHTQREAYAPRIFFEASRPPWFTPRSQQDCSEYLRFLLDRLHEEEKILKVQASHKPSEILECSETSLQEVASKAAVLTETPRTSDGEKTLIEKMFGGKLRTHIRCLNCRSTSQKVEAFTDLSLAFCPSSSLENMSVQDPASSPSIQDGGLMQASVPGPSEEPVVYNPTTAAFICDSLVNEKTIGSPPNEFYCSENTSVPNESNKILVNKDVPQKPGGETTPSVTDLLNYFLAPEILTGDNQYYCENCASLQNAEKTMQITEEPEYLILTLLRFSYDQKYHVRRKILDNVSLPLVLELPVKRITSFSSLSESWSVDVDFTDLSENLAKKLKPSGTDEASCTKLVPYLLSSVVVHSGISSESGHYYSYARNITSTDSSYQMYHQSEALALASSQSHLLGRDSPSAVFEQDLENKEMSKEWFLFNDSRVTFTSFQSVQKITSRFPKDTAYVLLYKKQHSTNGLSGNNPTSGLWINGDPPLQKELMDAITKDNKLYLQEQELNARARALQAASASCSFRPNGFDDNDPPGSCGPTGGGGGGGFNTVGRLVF
How it was run: as §1

USP39 = target: T3, USP39 (UniProt Q53GS9)
T3 sequence (whole entry): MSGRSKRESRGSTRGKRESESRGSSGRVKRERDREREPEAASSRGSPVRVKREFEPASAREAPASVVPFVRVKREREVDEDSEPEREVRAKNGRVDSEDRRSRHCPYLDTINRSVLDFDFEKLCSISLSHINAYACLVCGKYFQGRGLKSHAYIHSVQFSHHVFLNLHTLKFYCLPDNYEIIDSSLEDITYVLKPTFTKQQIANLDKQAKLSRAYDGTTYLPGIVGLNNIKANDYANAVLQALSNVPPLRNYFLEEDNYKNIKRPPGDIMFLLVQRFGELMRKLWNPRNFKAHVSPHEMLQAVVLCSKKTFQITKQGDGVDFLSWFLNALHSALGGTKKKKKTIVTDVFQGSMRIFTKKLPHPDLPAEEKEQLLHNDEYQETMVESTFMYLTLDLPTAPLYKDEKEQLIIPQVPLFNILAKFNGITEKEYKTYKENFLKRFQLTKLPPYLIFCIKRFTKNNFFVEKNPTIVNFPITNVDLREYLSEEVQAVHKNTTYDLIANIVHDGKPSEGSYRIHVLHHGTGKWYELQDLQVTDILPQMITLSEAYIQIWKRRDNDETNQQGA
How it was run: as §1

USP4 = target: T4, USP4 (UniProt Q13107)
T4 sequence (whole entry): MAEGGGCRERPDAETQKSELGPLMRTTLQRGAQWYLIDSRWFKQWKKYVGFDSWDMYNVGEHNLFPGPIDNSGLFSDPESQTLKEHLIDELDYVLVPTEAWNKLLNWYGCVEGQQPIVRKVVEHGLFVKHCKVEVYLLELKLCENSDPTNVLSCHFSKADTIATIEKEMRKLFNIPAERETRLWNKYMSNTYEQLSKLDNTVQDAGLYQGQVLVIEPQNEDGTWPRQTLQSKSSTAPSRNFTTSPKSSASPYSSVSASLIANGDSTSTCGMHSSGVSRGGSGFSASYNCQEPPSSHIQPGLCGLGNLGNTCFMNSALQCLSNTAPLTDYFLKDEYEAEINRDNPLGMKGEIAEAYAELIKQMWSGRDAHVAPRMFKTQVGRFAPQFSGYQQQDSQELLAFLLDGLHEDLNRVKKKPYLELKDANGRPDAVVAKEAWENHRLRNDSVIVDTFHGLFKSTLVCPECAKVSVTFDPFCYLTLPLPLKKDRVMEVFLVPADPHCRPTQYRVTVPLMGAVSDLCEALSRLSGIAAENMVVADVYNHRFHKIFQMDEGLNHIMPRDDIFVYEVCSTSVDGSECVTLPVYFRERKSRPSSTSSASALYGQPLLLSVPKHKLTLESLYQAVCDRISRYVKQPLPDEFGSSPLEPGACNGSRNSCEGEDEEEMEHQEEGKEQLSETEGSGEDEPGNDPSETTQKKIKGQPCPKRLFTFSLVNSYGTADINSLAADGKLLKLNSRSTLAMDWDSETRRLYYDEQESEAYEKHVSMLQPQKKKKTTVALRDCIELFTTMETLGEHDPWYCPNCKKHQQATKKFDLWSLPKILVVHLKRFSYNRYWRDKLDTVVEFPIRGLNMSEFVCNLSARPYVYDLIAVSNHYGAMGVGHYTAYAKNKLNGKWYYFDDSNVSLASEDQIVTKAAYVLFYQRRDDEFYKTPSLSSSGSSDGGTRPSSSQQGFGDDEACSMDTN
How it was run: as §1

Measured: log2 ratio of Biotin-Ahx-Ub-VS probe labelling

USP34, sequence (Q70CQ2 whole entry, the tested form may be a part): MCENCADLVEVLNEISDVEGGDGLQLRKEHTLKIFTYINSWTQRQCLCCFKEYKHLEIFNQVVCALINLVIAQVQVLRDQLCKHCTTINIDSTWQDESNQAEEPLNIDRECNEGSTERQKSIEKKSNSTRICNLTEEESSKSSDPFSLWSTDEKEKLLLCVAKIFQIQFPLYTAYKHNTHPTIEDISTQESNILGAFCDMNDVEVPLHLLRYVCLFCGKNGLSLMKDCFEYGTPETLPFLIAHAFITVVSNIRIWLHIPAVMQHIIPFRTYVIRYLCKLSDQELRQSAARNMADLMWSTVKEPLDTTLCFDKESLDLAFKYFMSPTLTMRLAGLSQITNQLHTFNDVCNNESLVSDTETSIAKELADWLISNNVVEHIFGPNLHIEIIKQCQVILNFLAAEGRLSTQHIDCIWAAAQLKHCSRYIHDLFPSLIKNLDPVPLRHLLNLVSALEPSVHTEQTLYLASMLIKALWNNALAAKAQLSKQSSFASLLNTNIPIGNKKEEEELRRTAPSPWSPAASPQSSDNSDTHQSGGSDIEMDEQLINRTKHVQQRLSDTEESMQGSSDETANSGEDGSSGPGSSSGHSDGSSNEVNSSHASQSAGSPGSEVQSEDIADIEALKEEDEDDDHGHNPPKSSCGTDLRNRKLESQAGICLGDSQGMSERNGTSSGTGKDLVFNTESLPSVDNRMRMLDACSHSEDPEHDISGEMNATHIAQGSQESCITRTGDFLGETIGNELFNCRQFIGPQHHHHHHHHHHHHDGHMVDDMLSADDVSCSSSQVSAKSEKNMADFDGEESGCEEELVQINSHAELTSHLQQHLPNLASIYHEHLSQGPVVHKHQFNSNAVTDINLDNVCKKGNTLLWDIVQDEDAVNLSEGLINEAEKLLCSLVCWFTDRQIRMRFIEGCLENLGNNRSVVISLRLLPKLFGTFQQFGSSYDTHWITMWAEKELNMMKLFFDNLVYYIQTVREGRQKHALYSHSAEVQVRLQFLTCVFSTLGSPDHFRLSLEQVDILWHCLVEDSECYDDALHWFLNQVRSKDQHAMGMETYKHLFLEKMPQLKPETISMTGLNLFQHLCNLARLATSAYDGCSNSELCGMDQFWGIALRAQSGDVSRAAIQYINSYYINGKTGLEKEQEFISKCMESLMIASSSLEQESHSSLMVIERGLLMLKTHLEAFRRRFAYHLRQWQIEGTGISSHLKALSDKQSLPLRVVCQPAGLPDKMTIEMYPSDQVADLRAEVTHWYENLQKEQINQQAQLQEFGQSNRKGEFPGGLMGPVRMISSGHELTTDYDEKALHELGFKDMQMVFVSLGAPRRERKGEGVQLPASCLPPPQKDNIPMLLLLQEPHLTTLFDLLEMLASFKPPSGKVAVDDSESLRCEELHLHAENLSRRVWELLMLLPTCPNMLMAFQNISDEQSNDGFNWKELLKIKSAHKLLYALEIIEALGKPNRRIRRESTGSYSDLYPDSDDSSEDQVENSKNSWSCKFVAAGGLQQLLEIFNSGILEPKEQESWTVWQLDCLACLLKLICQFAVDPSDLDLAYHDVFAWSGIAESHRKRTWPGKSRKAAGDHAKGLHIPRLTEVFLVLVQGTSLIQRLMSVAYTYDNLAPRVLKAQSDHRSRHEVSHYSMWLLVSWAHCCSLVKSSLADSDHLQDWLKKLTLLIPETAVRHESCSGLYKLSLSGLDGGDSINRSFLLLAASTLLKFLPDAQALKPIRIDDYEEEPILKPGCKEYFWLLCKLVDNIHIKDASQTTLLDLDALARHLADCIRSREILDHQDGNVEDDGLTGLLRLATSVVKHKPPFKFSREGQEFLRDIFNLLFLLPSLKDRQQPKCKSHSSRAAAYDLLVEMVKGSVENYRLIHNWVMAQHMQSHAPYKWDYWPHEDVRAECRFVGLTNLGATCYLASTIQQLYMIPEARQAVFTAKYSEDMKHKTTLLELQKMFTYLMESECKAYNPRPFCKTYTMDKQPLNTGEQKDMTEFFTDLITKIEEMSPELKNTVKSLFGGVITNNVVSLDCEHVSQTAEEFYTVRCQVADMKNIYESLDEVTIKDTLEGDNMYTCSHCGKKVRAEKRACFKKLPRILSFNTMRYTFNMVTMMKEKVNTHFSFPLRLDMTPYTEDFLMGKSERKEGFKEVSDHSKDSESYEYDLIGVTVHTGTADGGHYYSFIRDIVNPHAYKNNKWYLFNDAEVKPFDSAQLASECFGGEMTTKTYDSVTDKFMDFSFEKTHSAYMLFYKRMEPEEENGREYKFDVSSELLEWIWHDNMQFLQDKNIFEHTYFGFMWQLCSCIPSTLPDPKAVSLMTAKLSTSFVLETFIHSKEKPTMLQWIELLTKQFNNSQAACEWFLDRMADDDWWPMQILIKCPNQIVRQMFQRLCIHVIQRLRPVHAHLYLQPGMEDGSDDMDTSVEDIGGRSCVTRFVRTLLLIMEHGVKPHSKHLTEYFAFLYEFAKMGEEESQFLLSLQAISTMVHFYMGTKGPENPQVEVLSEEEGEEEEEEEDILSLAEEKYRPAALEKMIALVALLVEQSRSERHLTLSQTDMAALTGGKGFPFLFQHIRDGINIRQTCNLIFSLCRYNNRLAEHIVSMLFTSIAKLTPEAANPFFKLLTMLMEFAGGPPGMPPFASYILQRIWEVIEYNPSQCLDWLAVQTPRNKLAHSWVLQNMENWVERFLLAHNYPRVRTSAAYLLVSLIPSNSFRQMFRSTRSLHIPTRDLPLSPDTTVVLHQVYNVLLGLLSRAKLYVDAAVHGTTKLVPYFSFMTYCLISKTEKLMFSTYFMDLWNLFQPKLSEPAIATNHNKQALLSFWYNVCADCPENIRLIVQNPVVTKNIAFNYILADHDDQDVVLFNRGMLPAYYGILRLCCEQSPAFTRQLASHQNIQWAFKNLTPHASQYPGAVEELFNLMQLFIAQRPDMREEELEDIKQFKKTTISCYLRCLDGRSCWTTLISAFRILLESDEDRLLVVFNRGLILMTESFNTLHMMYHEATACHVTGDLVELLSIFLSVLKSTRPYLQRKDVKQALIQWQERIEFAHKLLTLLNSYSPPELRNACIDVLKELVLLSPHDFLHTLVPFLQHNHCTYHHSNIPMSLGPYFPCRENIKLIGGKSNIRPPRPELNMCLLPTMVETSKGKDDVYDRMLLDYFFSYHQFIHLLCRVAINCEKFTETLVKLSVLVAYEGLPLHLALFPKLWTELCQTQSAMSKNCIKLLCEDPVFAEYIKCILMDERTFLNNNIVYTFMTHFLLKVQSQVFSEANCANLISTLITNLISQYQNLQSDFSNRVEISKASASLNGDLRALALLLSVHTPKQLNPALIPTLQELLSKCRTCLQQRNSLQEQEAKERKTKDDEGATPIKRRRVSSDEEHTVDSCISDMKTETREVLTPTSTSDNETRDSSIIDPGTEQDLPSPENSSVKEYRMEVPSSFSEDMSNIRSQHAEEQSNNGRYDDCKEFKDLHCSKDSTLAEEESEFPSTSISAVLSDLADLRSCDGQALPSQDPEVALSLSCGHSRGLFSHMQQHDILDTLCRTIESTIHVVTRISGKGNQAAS

O=C(CCl)NCCc1ccc2c(c1)OCCO2
inactive: USP34 -0.523 | USP36 -0.0707 | USP38 -0.0664 | USP39 -0.16 | USP4 -0.295
